Assay results as given in PubChem BioAssay (NCI).
This is part of a sample that, as a whole, favours compounds with a hit. Of some 79,000 tested, about 15% had one in any assay. A number with no mark means an inactive call. Activity calls are given as the source filed them. Cut-off read from the data, not from the text of the source: active = growth inhibition above about 70%; inactive = the rest. Where a SMILES comes first, the peptide text is derived from it. [ ]: non-standard residue; d: D form. The star is where a group is joined. Phe(4-NO2) = N[CH](Cc1ccc([N+](=O)[O-])cc1)C(=O)O; Boc = CC(C)(C)OC(=O)*; OtBu = CC(C)(C)O*

Key:
[1] = NCI Yeast Anticancer Drug Screen. Data for the rad50 strain (AID 155);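 note: 0% = growth of vehicle-only cultures of the same strain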; conditions: S. cerevisiae rad50 strain growth inhibition; at 50.0 µM; stronger effect = higher value
Procedure, shortened: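 DNA repair mutant yeast, compound exposure, growth read-out; inhibition is taken relative to vehicle.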

[2] = NCI Yeast Anticancer Drug Screen. Data for the mec2-1 strain (AID 157); conditions: S. cerevisiae mec2-1 strain, at 50.0 µM, stronger effect = higher value
Procedure, shortened: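 Yeast mec2-1 mutant treated with compound. Readout: growth inhibition vs vehicle controls.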

[3] = NCI Yeast Anticancer Drug Screen. Data for the sgs1 mgt1 strain (AID 161);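 note: 0% = growth of cultures given vehicle only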; conditions: S. cerevisiae sgs1 mgt1 strain, at 50.0 µM, stronger effect = higher value
Procedure, shortened: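 Inhibition of yeast growth, normalised to vehicle-treated controls, is reported for a strain bearing genetic alterations in DNA damage repair.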

[4] = NCI Yeast Anticancer Drug Screen. Data for the cln2 rad14 strain (AID 165);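 note: 0% = growth equal to vehicle treated cultures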; conditions: S. cerevisiae cln2 rad14 strain, at 50.0 µM, stronger effect = higher value
Procedure, shortened: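 cln2 rad14 yeast strain; compound exposure; growth inhibition read vs vehicle controls.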

[5] = NCI Yeast Anticancer Drug Screen. Data for the bub3 strain (AID 167); conditions: S. cerevisiae bub3 mutant strain, at 50.0 µM, stronger effect = higher value
Procedure, shortened: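 In this screen, a yeast mutant lacking normal mitotic checkpoint function is challenged with compound. Relative growth versus vehicle gives the inhibition value.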

[6] = NCI Yeast Anticancer Drug Screen. Data for the mlh1 rad18 strain (AID 175); conditions: S. cerevisiae mlh1 rad18 strain growth inhibition; at 50.0 µM; stronger effect = higher value
Procedure, shortened: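 Yeast w/ defined DNA-repair lesions; compound exposure; growth vs vehicle controls → % inhibition.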

| SMILES | growth inhibition [1] | growth inhibition [2] | growth inhibition [3] | growth inhibition [4] | growth inhibition [5] | growth inhibition [6] |
| --- | --- | --- | --- | --- | --- | --- |
| CN(C)CCC(O)c1ccccc1 (stereo unspecified) | 7.2% | -1.25% | 2.2% | -20.5% | -6.2% | -22.6% |
| Cc1cc2c(C#N)c3ccccc3c(=O)n2c2ccccc12 | -0.95% | 6.75% | -1.25% | -7.4% | -13.7% | 3.4% |
| COC(=O)NC(c1ccccc1)C(C)I (stereo unspecified) | 7.3% | -0.6% | -2.85% | -9.65% | 3.25% | 12.3% |
| COc1nc(NC2OC(CO)C(O)C(O)C2O)c(C(C)=O)c(=O)n1C (stereo unspecified) | 12.2% | 2.25% | 24.1% | 15.2% | -6.25% | 12.5% |
| O=C(O)CCc1ccc2c(c1)C(=O)CC2 | -35% | -27.9% | -23.2% | -16.1% | -3.95% | -37.4% |
| CCn1c(C)nc([N+](=O)[O-])c1Sc1ncc[nH]1 | -7.8% | 0.7% | -11.4% | 27.8% | 10.2% | -3.35% |
| COC(=O)CCC(=O)O | 8.6% | -0.1% | 11.2% | -8.05% | -2.05% | 43.4% |
| CC(C#N)N(C)c1c([N+](=O)[O-])c(=O)n(C)c(=O)n1C (stereo unspecified) | -5.85% | -13.3% | -5.4% | -14.9% | -2.7% | -20.7% |
| CCCCCCCCCCCCCCCCC1Cc2ccccc2C1 | -12.6% | 8% | -12.8% | -12.1% | -4.15% | -7.6% |
| CCC(C)(N)C(=O)O (stereo unspecified) | 10% | 13.3% | 5.1% | 2.6% | 18.2% | 4.05% |
| NCCc1c(-c2cccnc2)[nH]c2ccccc12 | -14.5% | -9.1% | -2.75% | -25.4% | 7.6% | 1.1% |
| CN(CCN(C)C(=O)CCOS(C)(=O)=O)C(=O)CCOS(C)(=O)=O | -3.95% | -3.05% | -18.4% | 0% | -25.6% | -51.5% |
| O=C1C(=O)c2ccccc2C(O)=C1CC=C(Cl)Cl | -3.9% | 5.5% | -5.6% | -33.1% | 29.9% | -33.6% |
| CCCCCCCCC(C)(C)O | -3.15% | -3.55% | -1.25% | 3.05% | 5.65% | -4.45% |
| Nc1[nH][nH]c(=O)c1N=Nc1ccccc1 | -7.75% | -8.95% | -1.15% | -6.6% | 8.4% | 5.15% |
| CCO/C=C1/C(=O)N(C)c2c1c(=O)n(C)c(=O)n2C | -46.9% | -0.25% | -4.05% | -14.3% | -18.1% | -5.15% |
| N#CCC(=O)N1CCc2ccccc2C1 | -30.9% | 0.45% | 1.85% | -79.7% | 9.6% | 14.2% |
| CCCCCCCCCCCC(=O)CC(=O)c1c(O)cccc1O | 1.35% | -11.6% | 6.45% | 0.1% | 20.7% | -12.2% |
| CC(=O)NNc1nc(C)c(C(/C=C/c2ccc(/C=C/C(=N\NC(=O)c3ccncc3)c3sc(NNC(C)=O)nc3C)cc2)=N/NC(=O)c2ccncc2)s1 | -16.6% | -7.35% | -8.95% | 12.7% | 1.4% | -13.3% |
| CSc1ccc(NC(=O)Nc2cc(C(C)C)ccc2C)cc1 | 0.6% | 38.4% | 13.9% | -18% | 43.2% | 28.2% |
| O=C(CC(c1ccccc1)C(Br)(c1ccccc1)[N+](=O)[O-])c1ccccc1 (stereo unspecified) | 11.8% | -0.45% | -2.75% | 22.2% | -3.4% | -5.8% |

| SMILES | growth inhibition [1] | growth inhibition [2] | growth inhibition [3] | growth inhibition [4] | growth inhibition [5] | growth inhibition [6] |
| --- | --- | --- | --- | --- | --- | --- |
| N#CC1=CN(Cc2ccccc2)C(c2ccccc2)C=C1 (stereo unspecified) | 23.2% | -2.15% | -3.9% | 4.65% | 35.9% | 27% |
| CC(=O)OCC(COC(C)=O)C(C)=O | -7.35% | -5.75% | -8.5% | 21.6% | 4.65% | -22.6% |
| CC(O)CC(=O)c1ccc(O)cc1 (stereo unspecified) | -42% | -41% | -30.2% | 1.7% | -49.5% | -41.3% |
| COc1cc(/C=C/C(=O)OC2C(O)C3CC(OC(=O)c4cc(OC)c(OC)c(OC)c4)CC2N3C)cc(OC)c1OC (stereo unspecified) | 0.55% | -21.6% | 7.6% | 6.15% | -7.95% | -4.95% |
| C[n+]1nnn(/N=C\c2ccccc2)c1N | -3.55% | 11.8% | 10.1% | -0.95% | 8.75% | 11.6% |
| NNc1nc2ccccc2c(=O)n1NC(=O)C(=O)Nc1cccc(C(F)(F)F)c1 | -0.35% | 17.6% | -3.9% | -38.6% | -6.15% | 31.4% |
| CN(C)C(=S)N(C)C | -37.1% | -33% | -17.4% | 0.45% | -23.2% | -23.7% |
| CC(=O)NC1CCCCC1C1CCC([N+](=O)[O-])CC1 (stereo unspecified) | 12.6% | -1.75% | -12.5% | 12.7% | 6.9% | 6.05% |
| CC(=O)NC(CCC(=O)OC(C)(C)C)C(=O)NC(CCC(=O)OC(C)(C)C)C(=O)NC(Cc1ccc([N+](=O)[O-])cc1)C(=O)NC(CCCCNC(=O)OC(C)(C)C)C(=O)NC(CCCCNC(=O)OC(C)(C)C)C(=O)NCC(=O)O (stereo unspecified) (Ac-E(OtBu)E(OtBu)[Phe(4-NO2)]K(Boc)K(Boc)G-OH; configuration not given here) | -31.4% | -19.4% | -22.6% | 13.4% | -8.2% | -27.3% |
| Cc1cc(Br)ccc1NC1=CC(=O)C(=O)c2ccccc21 | 9.95% | 19.6% | -3.4% | 11.3% | 13.2% | 32.1% |
| CCOc1ccccc1NC(=O)Nc1cccc(C(F)(F)F)c1 | 68.8% | 60.5% | 76% (active) | 72.3% (active) | 76% (active) | 88.9% (active) |
| CN1CC(C(N)=O)=CC(C(N)=O)C1 (stereo unspecified) | -5.25% | -9.2% | -8.15% | -0.6% | 9.25% | 7.5% |
| O=C(O)C1CSCN1 (stereo unspecified) | -3.85% | -22.9% | -3.2% | 1.1% | 1% | 18.3% |
| CCOC(=O)c1nnn(Cc2ccccc2)c1N | -2.1% | -7.35% | 3.75% | 26.1% | 1.7% | -9.35% |
| Cc1ccc(NC(=O)c2cc3ccccc3c(N=Nc3ccccc3O)c2O)c(C)c1 | -11.9% | 5.4% | 9% | 9.85% | 12.6% | 10.7% |
| COC(=O)c1nc(N)nc(C(=O)OC)c1C(=O)c1ccncc1 | -12.2% | -19.9% | 0.1% | -16.1% | -24.9% | -4.45% |
| CC(=O)c1ccc(Cl)c(Cl)c1 | -3.6% | -0.5% | -3.75% | 14.9% | 4.7% | -15.3% |
| Cc1nc2[nH]cc(-c3ccccc3)c2c(=N)n1-c1ccc(F)cc1 | -7.45% | 0.8% | -11.2% | -23.1% | -7.6% | 0.55% |
| CC(C)C1NC(=O)[C@H](C)OC(=O)[C@@H](C(C)C)NC(=O)[C@@H](C)OC(=O)C(C(C)C)NC(=O)[C@H](C)OC1=O (stereo partly specified) | -36.7% | -2.15% | -17.1% | 14.9% | 2.85% | -10.2% |
| CCOCCOC(=O)CCCCCCCCC(=O)OCCOCC | 9.7% | 11.9% | 12.6% | 37.9% | 25.6% | 25.9% |
